# Test results reported in the OligoGym collection.
# Target: HOXA6
# Test: pooled miR-30 sensor sort-seq; sequence = guide strand
# Conditions: shRNA
# Also: reference of the scale not given here.
row,Sequence,sensor-assay potency score (higher = more potent)
1,TGTACTTCCGGTCGGCGCCTTC,-0.845
2,ATTGATGAGCTTGTTTTCCTTT,0.0267
3,TTGTCCGGGAGACTCGACGCCC,-0.988

# Target: HOXD12
# Test: as above
# Conditions: shRNA
row,Sequence,sensor-assay potency score (higher = more potent)
1,TTAGCCTGCTCTTCGGGTCCGT,-0.755
2,ATTTTGACTTGCTGGTCGCTGA,-0.889
3,TAGGGTTTCCGCTTCTTGCGGG,-0.0363
4,TATTGGACAATTCCTTGCGTTT,-1.31
5,TTGACTTGCTGGTCGCTGAGGT,0.586
6,TGGAGAAGTAGAAAGAGTCTGG,-0.0412
7,TGTCATGTTCAAGTTGAGCGGG,-0.623
8,TTGCTGGTCGCTGAGGTTCAGC,-1.6
9,TTGGTGTCGTCCTTGAAGCCAG,-0.854
10,TTTGACTTGCTGGTCGCTGAGG,-0.827

# Target: HOXD4
# Test: as above
# Conditions: shRNA
row,Sequence,sensor-assay potency score (higher = more potent)
1,TTGGGGTCCACATACTTGGAGT,-0.994
2,TTCTTTTTCCAGTTCTAGGACT,-0.804
3,TTTTTCCAGTTCTAGGACTTGC,-0.495
4,TTATGTTCTCAGTAGCTCCTGC,0.0954
5,TCGGACTGACTGTAGGCCCGGG,-0.239
6,TGCACCTTCTTCATCCAGGGGT,-0.0453
7,TTATGATCTTTTTTCCACTTCA,-0.3
8,TAGGACTTGCTGCCGGGTGTAG,-1.46
9,TAGTGTTGGGCAGCTTATGATC,-1.61
10,ATGATCTTTTTTCCACTTCATC,-1.7
11,TAAAATGAAATTCTTTTTCCAG,-0.413

# Target: HP1BP3
# Test: as above
# Conditions: shRNA
row,Sequence,sensor-assay potency score (higher = more potent)
1,TTCTGAACCACAACAAAACTTC,-0.196
2,TATCTTCTACCTTCTCACCTAA,-0.313
3,TAGACTGATCTTTCTCATCCTT,0.288
4,TTTTCGAATAGCAACCACTGAT,-0.782
5,TTCTTCTGCAACCTTCTCTTAG,-0.784
6,TTCGGAAACAGAACTCCTGGGC,0.0322
7,TCTTCGGAAACAGAACTCCTGG,-0.507
8,TTGATTTCTGAACCACAACAAA,-1.61
9,TTCCTCTGAACTTATGTCTGGT,0.357
10,TAAGATTGCATCCATCTTGGGA,-0.272
11,TACTGAGACACATATTTCCTGA,-0.347

# Target: HPD
# Test: as above
# Conditions: shRNA
row,Sequence,sensor-assay potency score (higher = more potent)
1,TTATAGTCCACATATTCCTGGA,0.144
2,TTGAACAGTGAGTTGAAGTTGC,0.599
3,TATTCCGTGTGCACCTGCGTGT,-0.504
4,TGTGATGATGTCTTCGGTCTTG,0.215
5,ATGACTTCCAGGAAGAGCGTGG,-0.0981
